# High-throughput results deposited in PubChem BioAssay by National Center for Advancing Translational Sciences (NCATS).
# gsp antag – antagonizes gsp, the McCune-Albright syndrome mutation; Potency, µM (top dose mostly 76.9 µM), for inactives: top-dose activity change, negative = inhibition, most hits filed as inhibitors; gsp-mutant cells, cAMP HTRF, 30 min; 340,000 tested, 0.4% active; calls by dose curve; cell line not stated here;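 also: intracellular cAMP measured with PDE inhibitor Ro 20-1724 present during compound exposure; potency is read from the fitted curve at half-maximal effect; % is scaled to controls: 0 for no effect and ±100 for the full control effect; nearly all actives have a fitted effect of over 65% in size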
#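 Measurement of cellular cAMP by homogeneous time-resolved fluorescence following a 30 min compound exposure at 37C. The PDE inhibitor […] was present throughout; the assay buffer was DPBS with 0.05% BSA and 0.005% Tween 20.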
# Akt phos inh – Akt phosphorylation inhibition; Neuro2A IGF-stimulated pAkt S473 HTRF, 20 min; active compounds read low; activity change, % for hits at 50 µM; 360,000 tested, 0.32% active; in the data active = activity change below about -80%; inconclusive = mostly about -51% to -80%; also: % is scaled to controls: 0 for no effect and ±100 for the full control effect
#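 Neuro2A cells (4,500/well, DMEM with 0.5% FBS) were treated with compound at a single 50 µM final concentration, stimulated with 6 nM IGF for 20 min at 37 °C, and lysed. Phospho-Akt Ser473 was read by HTRF as 665/615 ratio ×10^4.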
# gsp ag – agonists of gsp mutant (McCune-Albright syndrome) | 340,000 tested, 0.13% active | gsp mutant cells, cAMP HTRF, 30 min | Potency, µM (titrated, usually from 76.9 µM), inactives show at the highest dose activation (cAMP increase), usual class: activators; active = well fitted activation curve with a large enough effect; inconclusive = small, poorly fitted or top-dose-only effect, or another doubt; inactive = no such curve, though single readings can be large or run the other way; cell line not stated here;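 also: phosphodiesterase inhibitor Ro 20-1724 added with compounds to block cAMP breakdown; potency is read from the fitted curve at half-maximal effect; nearly all actives have a fitted effect of over 60% in size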
#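 Cells stably selected in G418 were plated at 2000/well, grown 16-24 hr, then given compounds in DMSO with the PDE inhibitor […] (300 uM solution added) for 30 min at 37C; cAMP was read by HTRF.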
# RXFP1 ag – RXFP1 (human) receptor agonism; 370,000 tested, 0.3% active; HEK293T-RXFP1 cAMP TR-FRET, 30 min; response scale: percent of porcine relaxin response, buffer zero; Q9HBX9; Potency, µM (top dose mostly 57.5 µM), without a hit: at the highest dose activation, actives largely listed as activators; AID 2676; active = well fitted activation curve with a large enough effect; inconclusive = small, poorly fitted or top-dose-only effect; also: potency is read from the fitted curve at half-maximal effect; % is scaled to controls: 0 for no effect and ±100 for the full control effect; nearly all actives have a fitted effect of over 60% in size
# Target sequence (Q9HBX9 whole entry, looked up): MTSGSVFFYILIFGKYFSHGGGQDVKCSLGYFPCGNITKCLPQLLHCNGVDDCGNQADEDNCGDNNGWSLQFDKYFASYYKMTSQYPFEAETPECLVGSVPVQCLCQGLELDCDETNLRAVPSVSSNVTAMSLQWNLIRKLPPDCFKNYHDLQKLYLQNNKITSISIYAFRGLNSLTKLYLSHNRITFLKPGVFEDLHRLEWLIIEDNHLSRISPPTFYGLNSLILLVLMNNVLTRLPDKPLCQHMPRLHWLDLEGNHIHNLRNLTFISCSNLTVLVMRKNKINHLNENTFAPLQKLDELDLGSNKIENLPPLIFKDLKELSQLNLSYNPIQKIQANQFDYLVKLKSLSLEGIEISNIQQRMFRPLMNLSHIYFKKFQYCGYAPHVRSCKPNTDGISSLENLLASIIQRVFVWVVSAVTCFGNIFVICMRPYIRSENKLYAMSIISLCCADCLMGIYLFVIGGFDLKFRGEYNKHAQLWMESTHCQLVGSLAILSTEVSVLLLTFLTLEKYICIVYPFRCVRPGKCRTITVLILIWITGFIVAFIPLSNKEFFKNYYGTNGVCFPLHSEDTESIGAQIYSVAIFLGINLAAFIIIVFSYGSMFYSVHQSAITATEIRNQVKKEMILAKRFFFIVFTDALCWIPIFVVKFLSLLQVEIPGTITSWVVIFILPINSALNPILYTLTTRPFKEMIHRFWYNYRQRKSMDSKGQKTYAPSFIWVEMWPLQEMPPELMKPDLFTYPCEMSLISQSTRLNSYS
#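 HEK293 cells stably expressing RXFP1, treated 30 min at 37C with compounds plus PDE4 inhibitor Ro 20174; cAMP measured by HTRF TR-FRET. Normalized to buffer and 29 nM porcine relaxin; EC50 by Hill fit.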
# RXFP1 antag – RXFP1 (human) relaxin receptor antagonism; activity change, negative = inhibition, % at 57.5 µM; Q9HBX9; HEK293-RXFP1, relaxin-stimulated cAMP HTRF, 30 min; active compounds read low; 350,000 tested, 0.59% active;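 active = activity change of -60% or lower, but not beyond a set lower limit; inconclusive = change between -60% and -40%, or beyond the set limit; inactive = change above -40%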; also: % is scaled to controls: 0 for no effect and ±100 for the full control effect
# * = called active by the depositor; i = inactive; ? = inconclusive; / = no result given; [ ] = remark or other dose. Shown are actives, neighbours in structure and some others; about 1.2% of the full set was active somewhere.
SMILES,gsp antag,Akt phos inh,gsp ag,RXFP1 ag,RXFP1 antag
O=C1c2ccccc2C(=O)N1CNc1ccccc1,-5.6%,-123.3%*,0.5%,2.1%,3.4
COc1ccccc1N1CCN(C2CCCN(C(=O)c3ccsc3)C2)CC1 (stereo unspecified),9.3%,i,-43.7%,/,-12.7
Cc1ccc(S(=O)(=O)N2CCOCC2)cc1NC(=O)c1cc([N+](=O)[O-])ccc1N1CCOCC1,6.6%,i,11.2µM*,12.4%,-6.8
S=c1[nH]nc(-c2ccccc2)c2ccccc12,1.9%,i,?,9.7%,-84.2*
Cc1ccc(NS(=O)(=O)c2cc(-c3cnc(C4CC4)o3)ccc2C)cc1Cl,/,/,/,0.1%,-11.6
COC(=O)C1OC2(OC1C(=O)OC)c1ccccc1-c1ccccc12 (stereo unspecified),0.1%,-119.7%*,24.9%,-0.8%,3.6
CN1CCN(c2nnc(-c3cccs3)c3ccccc23)CC1,1.0%,i,-9.1%[15.4 µM],2.0%,-2.4
Nc1ncnc2c1ncn2[C@@H]1O[C@H](COS(=O)(=O)O)[C@@H](O)[C@H]1O,36.5%,i,/,7.08µM*,/
CCc1ccc(CCOc2ccc(CC3SC(=O)NC3=O)cc2)nc1 (stereo unspecified),-20.6%,i,/,/,?
O=C(C1CC1)N1N=C(c2ccncc2)CC1(O)C(F)(F)F (stereo unspecified),-1.4%,i,-19.6%,0.0%,-62.5*
Cc1[nH]n(-c2ccccc2)c(=O)c1C(c1ccc(O)c([N+](=O)[O-])c1)c1c(C)[nH]n(-c2ccccc2)c1=O,11.2µM*,i,8.3%,/,-9.5
Cc1cccc(C(=O)OCC(=O)NCc2cccs2)c1,-1.1%,i,-2.0%[15.4 µM],0.6%,-14.5
CC(=O)Nc1ccccc1OCc1cc(=O)n2c3c(sc2n1)CCCC3,/,/,/,1.6%,/
CN1CCN(c2nc3c(c(=O)n(C)c(=O)n3C)n2Cc2cccc3ccccc23)CC1,2.5%,i,25.1µM*,-0.2%,-19.6
O=C(Cc1ccc(Cl)cc1)N/N=C/c1cccc(O)c1,50.1µM*,i,0.3%,1.4%,10.0
CCC(=O)Nc1cccc(NC(=O)CSc2nc3c(c(=O)n(C)c(=O)n3C)n2C)c1,4.3%,i,26.2%[15.4 µM],?,14.6
CCOC(=O)CS(=O)(=O)c1nc(-c2ccccc2)cc(C(F)(F)F)n1,5.5%[15.4 µM],i,11.9%,0.3%,-77.6*
COc1cc(CNCc2c[nH]c3ccccc23)cc(OC)c1,6.3%,i,-5.8%[15.4 µM],0.0%,-32.3
C=CCn1c(SCC(=O)NC2CCCC2)nc2scc(-c3ccco3)c2c1=O,-13.7%,i,-23.1%,0.6%,-62.3*
Cn1cc(C(=O)NCc2ccccc2)c(=O)c2cc(S(=O)(=O)N3CCCCCC3)ccc21,/,/,/,4.1%,-2.2
CCCOc1ccc(NC(=O)CC2C(=O)N(c3ccc(Cl)cc3)C(=O)N2CCc2ccncc2)cc1 (stereo unspecified),/,/,/,2.3%,-8.3
CCCSc1cc(N2CCN(C)CC2)nc(-c2ccc(OC)cc2)n1,4.6%,-88.6%*,-3.5%,-0.7%,-34.4
COc1ccc(-c2sc3ccccc3c2/C=C/c2ccc(OC)c(OC)c2)cc1,6.3%,i,?,/,/
COC(=O)c1ccc(C2C(C(=O)c3ccc(C)o3)=C(O)C(=O)N2c2cc(C)on2)cc1 (stereo unspecified),-13.3%,i,?,?,-7.2
CCOC(=O)N1CCN(C(=O)CCCN2C(=O)CSc3nc(C)cc(C)c32)CC1,50.1µM*,i,17.7%,0.4%,-13.4
SMILES,gsp antag,Akt phos inh,gsp ag,RXFP1 ag,RXFP1 antag
COC(=O)c1[nH]c2ccc(Br)cc2c1NC(=O)CN1CCN(C2CCCCC2)CC1,-6.1%,i,26.4%,-0.1%,-63.2*
COc1ccc(-c2nc(-c3ccccc3)c(-c3ccc(O)cc3)[nH]2)cc1,/,/,/,2.3%,-104.2*
COc1ccc([C@]23Cc4cc(C#N)ccc4C(O2)C2=C(CC4(CCCCC4)OC2=O)O3)cc1,/,/,/,-0.2%[11.5 µM],/
COc1cc(C(=O)Nc2ccc(-c3nnc(-c4ccco4)o3)cc2)cc(OC)c1OC,-6.8%,-101.9%*,-2.7%,0.5%,-8.3
CC(=O)c1c(C)[nH]c(C(=O)NC2CCCCC2)c1C,-5.0%,i,-9.8%,-1.1%,0.6
CCN(C(=O)CSc1nc(C)nc2sc(C)c(C)c12)c1ccc(F)cc1,-5.1%,i,?,11.4%,2.6
O=C(Nn1cnnc1)c1cc2cc(Br)ccc2oc1=O,3.0%,-93.3%*,?,1.3%,10.8
O=C(Nc1cccc(S(=O)(=O)Nc2ccc(Cl)cc2)c1)c1ccc(Cl)nc1,44.7µM*,i,-42.5%,1.2%,-18.0
CCOc1cccc(C2c3c(-c4cc(C)ccc4O)n[nH]c3C(=O)N2Cc2ccco2)c1 (stereo unspecified),/,/,/,2.5%,-75.9*
CCN1CCN(CC(=O)N2N=C(c3cccs3)CC2c2ccc(OC)c(OC)c2)C(=O)C1=O (stereo unspecified),-14.9%,i,12.4%[15.4 µM],0.0%,-3.3
NC(=O)SCC(=O)Nc1ccc(Cl)c(Cl)c1,0.6%,i,-1.4%,2.3%,-71.4*
C=CCn1c(=O)[nH]c2cc(C(=O)N3CCN(c4cccc(Cl)c4)CC3)ccc2c1=O,31.6µM*,i,-42.3%,0.0%,-5.7
Fc1ccc(CSc2nncn3c2cc2occc23)c(Cl)c1,/,/,/,24.5%,-30.6
Cc1ccc(C(C2C(=O)CC(C)(C)CC2=O)C2C(=O)CC(C)(C)CC2=O)s1,-12.8%,i,-28.6%,-2.1%,-67.6*
CC1CC1C(=O)OCc1cc(=O)n2cc(Br)ccc2n1 (stereo unspecified),5.0%,i,?,16.4%,1.2
CC12CCC(C(=O)N(CSC(=S)N/N=C\c3ccccc3)C1=O)C2(C)C (stereo unspecified),3.9%,i,7.2%,0.0%,15.0
Cc1cc(C)cc(-n2c(SCC(N)=O)nc3c([nH]c4ccccc43)c2=O)c1,/,/,/,3.9%,/
Cc1ccc(C)c(N2CCN(C(=O)c3cc4c(C)nc5ccccc5c4o3)CC2)c1,?,i,23.0%,0.4%,-5.5
CC(C)Oc1ccc(C(=O)NC2CCCCC2)cc1,-1.1%,i,-4.8%,0.1%,-7.5
CC(C)c1ccc(C2NC(C(=O)O)CS2)cc1 (stereo unspecified),17.4%,-104.5%*,?,0.1%,-15.5
CC1=CCC(C(=O)O)C(C(=O)Nc2nc3ccc(S(C)(=O)=O)cc3s2)C1 (stereo unspecified),-2.9%,-120.3%*,-50.8%,-0.9%,-0.8
Cc1ccc(-n2ncc(C(=O)NCCN3CCC(Cc4ccccc4)CC3)c2C2CCN(C(=O)OC(C)(C)C)CC2)cc1,/,/,/,-2.5%,-68.7*
CCc1cccc2c(CCO)c[nH]c12,/,/,/,/,-9.3
Cc1cccc(NC(=O)c2ccc(CNS(=O)(=O)c3ccc4c(c3)C(C)(C)C(=O)N4C)cc2)c1,/,/,/,-0.3%,-30.7
Cc1cc(C(=O)COC(=O)c2ccc(O)cc2)c(C)n1-c1ccccc1F,8.8%,i,9.5%[15.4 µM],2.4%,-82.8*
O=C(CSc1nnc(C2CC2)n1-c1ccccc1)NCCc1ccccc1,-6.2%[15.4 µM],-101.6%*,19.4%,0.6%,0.3
CCOc1ccc(-c2cc(OC(=O)c3ccccc3)c3c(C)oc(C)c3c(=O)c2)cc1,/,/,/,5.6%,-11.0
COc1ccc(NC(=O)CN(C)CC(=O)Nc2ccc3c(c2)CCC3)cc1,-6.2%,i,-0.7%,0.7%,-12.9
